The target in one experiment is Albumin (Bos taurus) (UniProt P02769). Description: bovine serum albumin binders on microarray, profiling panel, artefact control for SMM control protein annotation, biochemical, small-molecule microarray, Alexa647 label, 635/667 nm fluorescence (AID 1118).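 Further: score merges 667 nm emission intensity and signal-to-noise per printed compound spot.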 Particulars: BSA-A647 binding, fluorescence 635 nm, higher = more signal.
Experiment [1] is described as follows: small-molecule microarray binders of probe aXIP, primary screen, biochemical, NeuroSMM set, 635/667 nm fluorescence (AID 1119).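 Further: probe is the protein aXip251-270 applied at 1 µg/mL to compound-printed slides; binding of probe to printed compounds measured as 667 nm fluorescence plus signal to noise.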 The note with it: higher = more signal, called active from +8 up or from −8 down.
Experiment [2] can be described thus: small-molecule binders of probe aNOTCH3, primary screen, biochemical, small-molecule microarray, 635/667 nm fluorescence (AID 1120).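 Further: probe is a biotin-tagged antibody raised against NOTCH3 rather than NOTCH3 protein; score merges spot fluorescence near 667 nm with spot signal to noise.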 Particulars: higher = more signal.
Experiment [3] is described as follows: small-molecule binders of probe aNOTCH2, primary screen, biochemical, small-molecule microarray, 635/667 nm fluorescence (AID 1121).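 Further: score merges feature fluorescence read at 667 nm with its signal to noise.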 Particulars: higher = more signal.
Experiment [4] has as its target Carbonic anhydrase 2 (Homo sapiens) (UniProt P00918). Description: CAII small-molecule binders, profiling panel, biochemical, small-molecule microarray, Alexa647-labelled CAII (AID 1122). Particulars: CAII-A647 binding fluorescence, higher = more signal.
Experiment [5] is described as follows: COS7 lysate on small-molecule microarray, probe aHis, 635 nm (AID 1123).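 Further: z-score combines 667nm fluorescence intensity with signal-to-noise per printed compound spot.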 Particulars: COS7 cell lysate, fluorescence, higher = more signal.
The nature of experiment [6]: compound binding in COS7 lysate, probe aLAP1, primary screen, cell lysate, small-molecule microarray (AID 1124).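 Further: lysate comes from COS7 cells expressing LAP1 and is applied at 0.3 µg/mL; score merges spot fluorescence near 667 nm with signal-to-noise over triplicate slides.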 Particulars: probe aLAP1, fluorescence, higher = more signal.
The subject of a further experiment is Sam68 (KHDRBS1). Description: Sam68 small-molecule binders, primary screen, biochemical, small-molecule microarray, 635 nm fluorescence (AID 1125).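 Further: score merges 667 nm channel intensity with signal to noise over triplicate slides.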 The note with it: small-molecule microarray binding, higher = more signal.
Experiment [7] deals with Chordin-like protein 2 (CHRDL2). Description: CHRDL2 small-molecule binders, primary screen, biochemical, small-molecule microarray, 635 nm fluorescence (AID 1126).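 Further: printed compound slides probed with Chrdl2 protein at 4 µg/mL for 1 h at 4 C; score merges 667 nm emission intensity with signal to noise over three replicate slides.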 Particulars: small-molecule microarray binding, fluorescence 635 nm; higher = more signal.
Experiment [8] has as its target Concanavalin-A (Canavalia ensiformis) (UniProt P02866). Description: ConA small-molecule binders, primary screen, artefact control for SMM control protein annotation, biochemical, small-molecule microarray, Alexa647 label, 635 nm (AID 1127).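 Further: z combines 667 nm emission intensity with signal-to-noise across three replicate slides.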 Particulars: ConA-A647 binding fluorescence, higher = more signal.
Experiment [9] in a line: anti-His antibody binders, primary screen, artefact control for SMM control protein annotation, biochemical, small-molecule microarray, 635 nm fluorescence (AID 1128).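 Further: score merges feature fluorescence with signal-to-noise for each printed compound spot.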 Particulars: anti-His Alexa647 antibody binding, higher = more signal.
Experiment [10] has as its system Human papillomavirus type 1a E7 protein (residues 1-88). Briefly: HPV1a E7 small-molecule binders, primary screen, biochemical, small-molecule microarray, residues 1-88, 635 nm (AID 1129). Particulars: small-molecule microarray binding, fluorescence 635 nm; higher = more signal.
Experiment [11] addresses Focal adhesion kinase 1 (Homo sapiens) (UniProt Q05397). Briefly: small-molecule microarray binders of FAK, primary screen, biochemical, 635/667 nm fluorescence, BSA, DTT (AID 1130).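 Further: composite of spot emission at 667 nm and signal to noise over triplicate slides.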 Particulars: PTK2 binding, 635 nm fluorescence, higher = more signal.
The test system of experiment [12] is Fibrinogen (Alexa647-labelled). Briefly: fibrinogen binders on compound microarrays, profiling panel, artefact control for SMM control-protein annotation, biochemical, small-molecule microarray, 635/667 nm fluorescence (AID 1131).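 Further: z-score merges 667 nm fluorescence with per-spot signal-to-noise over triplicate slides.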 The note with it: fibrinogen-A647 binding fluorescence, higher = more signal.
The target in experiment [13] is Follistatin (Homo sapiens) (UniProt P19883). Briefly: follistatin binders on small-molecule microarrays, primary screen, biochemical, small-molecule microarray, 635/667 nm fluorescence (AID 1132). Particulars: FST binding, 635 nm fluorescence, higher = more signal.
Sequence of Follistatin (Homo sapiens) (P19883 whole entry, looked up): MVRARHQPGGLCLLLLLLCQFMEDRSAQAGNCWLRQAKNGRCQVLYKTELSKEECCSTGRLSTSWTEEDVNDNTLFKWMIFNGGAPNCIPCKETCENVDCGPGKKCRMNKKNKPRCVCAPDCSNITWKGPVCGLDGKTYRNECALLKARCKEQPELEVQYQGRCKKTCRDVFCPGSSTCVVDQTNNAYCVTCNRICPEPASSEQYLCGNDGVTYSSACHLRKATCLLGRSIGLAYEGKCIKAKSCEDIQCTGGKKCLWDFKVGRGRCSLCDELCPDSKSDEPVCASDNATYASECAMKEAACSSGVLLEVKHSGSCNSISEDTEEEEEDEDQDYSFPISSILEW
Experiment [14] concerns the target Fibroblast growth factor 2 (Homo sapiens) (UniProt P09038). Briefly: FGF2 binders on small-molecule microarrays, primary screen, biochemical, small-molecule microarray, 635/667 nm fluorescence (AID 1133). Particulars: small-molecule microarray binding, FGF2, fluorescence 635/667; higher = more signal.
The nature of experiment [15]: mitochondrial membrane potential change in A549 cells, profiling panel, cell-based, JC-1 fluorescence, basal, 24 h, 100 nL (AID 1138).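 Further: A549 lung adenocarcinoma cells under basal conditions with no added stimulus; test concentration not given here.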 Particulars: higher = more signal.
For another experiment, the system named is Lefty1. Briefly: Lefty1 binders on small-molecule microarrays, primary screen, biochemical, small-molecule microarray, 635/667 nm fluorescence (AID 1139). Particulars: small-molecule microarray binding, fluorescence 635/667; higher = more signal.
In experiment [16] the test system is wheat germ agglutinin (Triticum aestivum), Alexa647-labelled. Briefly: wheat germ agglutinin binders on compound microarrays, profiling panel, artefact control for SMM control-protein annotation, biochemical, small-molecule microarray, 635/667 nm fluorescence (AID 1140).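 Further: score merges 667 nm feature emission with signal to noise over triplicate slides.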 Particulars: WGA-A647 binding, 635 nm fluorescence, higher = more signal.
In experiment [17] the target is Luciferin 4-monooxygenase (Photinus pyralis) (UniProt P08659). Description: firefly luciferase enzyme inhibitors, primary screen, biochemical, luminescence, purified enzyme, 2006 set (AID 1141).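 Further: cell-free assay with purified firefly luciferase at 100 ng per well in PBS; test concentration not given here.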 Particulars: SteadyGlo luminescence, 30 min, higher = more signal, called active from +8 up or from −8 down.
Sequence of Luciferin 4-monooxygenase (Photinus pyralis) (P08659 whole entry, looked up): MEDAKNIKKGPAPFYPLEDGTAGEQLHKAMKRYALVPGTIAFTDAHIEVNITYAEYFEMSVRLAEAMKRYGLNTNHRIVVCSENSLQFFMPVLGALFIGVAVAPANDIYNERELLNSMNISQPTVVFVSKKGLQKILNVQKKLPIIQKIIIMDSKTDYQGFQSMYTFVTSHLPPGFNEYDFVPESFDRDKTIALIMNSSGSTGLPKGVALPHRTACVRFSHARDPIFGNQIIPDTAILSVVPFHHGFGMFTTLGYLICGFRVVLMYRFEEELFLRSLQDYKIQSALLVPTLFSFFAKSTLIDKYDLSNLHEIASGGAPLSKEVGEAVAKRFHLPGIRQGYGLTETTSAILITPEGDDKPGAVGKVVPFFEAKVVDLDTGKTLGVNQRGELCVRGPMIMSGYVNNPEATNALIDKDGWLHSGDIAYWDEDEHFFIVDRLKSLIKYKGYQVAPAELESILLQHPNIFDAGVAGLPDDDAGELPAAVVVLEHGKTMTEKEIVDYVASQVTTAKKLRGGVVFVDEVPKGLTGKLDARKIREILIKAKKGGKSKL

Structures are written as SMILES. Calls of active or inactive are those of the source.

Sequence of Fibroblast growth factor 2 (Homo sapiens) (P09038 whole entry, looked up): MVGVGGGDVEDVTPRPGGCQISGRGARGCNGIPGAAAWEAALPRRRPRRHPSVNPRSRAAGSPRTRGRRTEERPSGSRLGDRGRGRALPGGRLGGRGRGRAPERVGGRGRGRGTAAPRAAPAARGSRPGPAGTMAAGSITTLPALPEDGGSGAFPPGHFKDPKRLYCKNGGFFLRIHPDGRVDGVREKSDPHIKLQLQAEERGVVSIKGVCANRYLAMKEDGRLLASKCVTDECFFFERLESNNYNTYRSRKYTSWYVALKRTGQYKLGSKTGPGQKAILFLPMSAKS
Sequence of Concanavalin-A (Canavalia ensiformis) (P02866 whole entry, looked up): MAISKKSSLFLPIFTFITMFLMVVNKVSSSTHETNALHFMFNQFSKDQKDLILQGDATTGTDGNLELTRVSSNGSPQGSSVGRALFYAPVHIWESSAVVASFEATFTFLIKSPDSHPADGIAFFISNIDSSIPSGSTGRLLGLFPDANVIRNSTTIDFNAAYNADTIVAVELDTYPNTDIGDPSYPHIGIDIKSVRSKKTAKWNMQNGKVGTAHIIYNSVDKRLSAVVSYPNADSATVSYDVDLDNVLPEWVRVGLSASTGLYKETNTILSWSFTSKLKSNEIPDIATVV
Sequence of Focal adhesion kinase 1 (Homo sapiens) (Q05397 whole entry, looked up): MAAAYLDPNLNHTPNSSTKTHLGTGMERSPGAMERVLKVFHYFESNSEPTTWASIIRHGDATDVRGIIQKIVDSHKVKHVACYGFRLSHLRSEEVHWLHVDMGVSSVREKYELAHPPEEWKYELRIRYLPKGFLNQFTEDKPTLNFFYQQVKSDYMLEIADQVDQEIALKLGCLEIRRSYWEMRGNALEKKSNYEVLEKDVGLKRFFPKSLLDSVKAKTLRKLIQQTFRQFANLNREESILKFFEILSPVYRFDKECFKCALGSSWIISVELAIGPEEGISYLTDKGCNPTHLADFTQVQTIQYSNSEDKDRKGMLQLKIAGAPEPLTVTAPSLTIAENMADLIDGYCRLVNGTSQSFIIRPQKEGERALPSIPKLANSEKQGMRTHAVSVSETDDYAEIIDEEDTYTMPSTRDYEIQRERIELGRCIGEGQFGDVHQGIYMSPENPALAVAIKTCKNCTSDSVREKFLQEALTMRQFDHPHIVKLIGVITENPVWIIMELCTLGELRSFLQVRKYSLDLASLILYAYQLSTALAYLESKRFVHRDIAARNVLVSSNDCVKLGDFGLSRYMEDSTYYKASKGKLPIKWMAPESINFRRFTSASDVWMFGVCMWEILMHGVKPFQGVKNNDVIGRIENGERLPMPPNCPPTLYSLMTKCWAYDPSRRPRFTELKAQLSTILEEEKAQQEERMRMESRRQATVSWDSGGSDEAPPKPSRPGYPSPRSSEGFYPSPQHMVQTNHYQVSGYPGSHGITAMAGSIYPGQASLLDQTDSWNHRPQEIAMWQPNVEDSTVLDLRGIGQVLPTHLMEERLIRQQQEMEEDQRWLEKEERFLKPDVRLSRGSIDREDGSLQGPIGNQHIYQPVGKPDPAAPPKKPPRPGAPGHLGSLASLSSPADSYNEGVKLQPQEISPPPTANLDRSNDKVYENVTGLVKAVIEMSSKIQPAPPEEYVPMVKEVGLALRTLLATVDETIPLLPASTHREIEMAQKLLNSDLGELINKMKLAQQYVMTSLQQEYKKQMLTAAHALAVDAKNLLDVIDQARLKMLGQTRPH
Sequence of Albumin (Bos taurus) (P02769 whole entry, looked up): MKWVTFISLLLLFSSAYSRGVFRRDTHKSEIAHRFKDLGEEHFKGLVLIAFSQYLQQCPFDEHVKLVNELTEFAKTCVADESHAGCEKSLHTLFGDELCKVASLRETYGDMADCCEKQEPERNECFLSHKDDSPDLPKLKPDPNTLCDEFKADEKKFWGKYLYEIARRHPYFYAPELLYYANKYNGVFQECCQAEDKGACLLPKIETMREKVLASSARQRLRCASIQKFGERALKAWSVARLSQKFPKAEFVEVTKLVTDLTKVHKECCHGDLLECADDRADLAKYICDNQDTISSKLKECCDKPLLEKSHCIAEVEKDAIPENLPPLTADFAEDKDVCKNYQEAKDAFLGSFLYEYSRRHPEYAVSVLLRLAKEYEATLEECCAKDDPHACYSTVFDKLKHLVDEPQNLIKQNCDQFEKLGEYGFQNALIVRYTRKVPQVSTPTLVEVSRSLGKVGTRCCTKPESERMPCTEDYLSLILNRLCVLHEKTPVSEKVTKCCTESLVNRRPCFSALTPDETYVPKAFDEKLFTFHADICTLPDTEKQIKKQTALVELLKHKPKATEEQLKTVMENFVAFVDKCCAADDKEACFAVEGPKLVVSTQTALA

Consider `COC(=O)[C@@]1(Cc2ccc(F)cc2)[C@H]2c3cc(C(=O)N(C)C)n(Cc4ccc(C)o4)c3C[C@H]2CN1C(=O)c1ccccc1`, for which the composite z-score in the experiment with Albumin (Bos taurus) was -0.373; in experiment [2], 1.6; in [3], 0.992; in [4], 0.458; in experiment [5] it was 3.29; in experiment [6], 1.13. Also, the composite z-score in the experiment on Sam68 (KHDRBS1) is 0.47; in [7], -0.852; in [8] it was -1.67; in experiment [9] it was 1.17; in experiment [10], 0.761; in experiment [11] it was -0.42. Also, the composite z-score in experiment [12] is -1.92; in [13], -1.96; in experiment [14] it was -1.4; with Lefty1 it was -1.2; in [16], 0.319. The composite Z-score in experiment [1] was 0.444 (inactive). For the same compound, the z-score in experiment [15] is 0.546; in experiment [17] it was 0.483 (inactive).
In the case of `CC(C)(C)OC(=O)CC[C@@]1(C(=O)N2CCCCC2)N=C(c2ccc(OCCCO)cc2)O[C@@H]1c1ccccc1`, the composite z-score with Albumin (Bos taurus) was 0.962; in experiment [2], 0.372; in experiment [3], -0.0659; in [4], 0.781; in [5], 2.59; in experiment [6] it was 0.796. In addition, the composite z-score with Sam68 (KHDRBS1) was 1.29; in experiment [7] it was -0.409; in experiment [8], 0.719; in experiment [9], 1.87; in experiment [10] it was 1.25; in experiment [11], 0.744. Besides, the composite z-score in [12] turned out to be 1.02; in experiment [13] it was 1.09; in [14], 1.04; in the experiment with Lefty1 it was 0.501; in [16], 1.27. Besides, the composite Z-score in [1] is -0.317 (inactive). For the same compound, the values for the z-score in [15] and in experiment [17] were 1.09 and -1.73 (inactive), respectively.
On to `COCC(=C=CC[C@@H](O)c1ccc(OCCO)cc1)C[C@@H](O)c1ccccn1`, for which the composite z-score with Albumin (Bos taurus) is 0.762; in experiment [2], -0.0947; in [3], -0.157; in [4] it was 0.532; in [5], 0.528; in experiment [6] it was -0.517. The composite z-score with Sam68 (KHDRBS1) was 0.472; in [7], 0.141; in experiment [8], 0.403; in [9], 2.32; in experiment [10] it was -0.14; in experiment [11], 0.359. Further, the composite z-score turned out to be 0.792 in experiment [12]; 0.979 in experiment [13]; 0.249 in [14]; 0.517 in the experiment on Lefty1; 0.643 in experiment [16]. Also, the composite Z-score in [1] was -0.628 (inactive). The z-score in [15] is 0.0965; in experiment [17], -0.501 (inactive).
Regarding `CCCC=C(CCC)[C@@H](NS(=O)(=O)c1ccc(Cl)cc1)c1ccc(C(=O)OC)cc1`, the composite z-score with Albumin (Bos taurus) is 0.196; in [2], -0.0111; in experiment [3], 0.0703; in experiment [4] it was 0.805; in experiment [5], 0.314; in [6] it was -0.159. For the same compound, the composite z-score was 0.674 in the experiment on Sam68 (KHDRBS1); -0.0433 in [7]; 0.627 in experiment [8]; 0.817 in experiment [9]; 0.843 in [10]; 0.0301 in [11]. In addition, the composite z-score in experiment [12] is 0.539; in experiment [13] it was -0.843; in experiment [14], -0.174; in the experiment with Lefty1, 0.181; in experiment [16] it was 0.309. Moreover, the composite Z-score in experiment [1] is -0.243 (inactive). In addition, the figures for the z-score in experiment [15] and in experiment [17] were 0.418 and 2.84 (inactive), respectively.
Regarding `COC(=O)[C@@]1(Cc2ccccc2)[C@H]2c3cc(C(=O)N4CCCC4)n(Cc4c(CO)[nH]cc(C)c4=O)c3C[C@H]2CN1C(=O)c1ccccc1`, the composite z-score with Albumin (Bos taurus) is 0.677; in experiment [2], 0.0076; in experiment [3] it was 0.154; in experiment [4], 0.701; in experiment [5], 2.64; in [6] it was 1.32. In addition, the composite z-score is 0.109 with Sam68 (KHDRBS1); -0.174 in [7]; 0.0417 in experiment [8]; 1.18 in experiment [9]; 0.93 in experiment [10]; 0.777 in experiment [11]. For the same compound, the composite z-score in [12] is 0.827; in experiment [13], 0.518; in experiment [14], -0.258; in the experiment on Lefty1 it was -0.816; in experiment [16], 1.05. In addition, the composite Z-score in [1] was -0.0461 (inactive). For the same compound, the z-score in [15] is -0.0421; in experiment [17], 2.49 (inactive).

These data come from PubChem BioAssay.
